How the values were obtained:
Format in all cases: functional
[1] = target: Solute carrier family 2, facilitated glucose transporter member 1 (Homo sapiens) (UniProt P11166); assay: ST_JUDE_LEISH: Cytotoxicity at 2uM final concentration against transgenic Leishmania Mexicana promastigotes LmGLUT1 that are glucose transport deficient and complemented with the human glucose transporter GLUT1. Activity is measured by DNA content using SYBR green in vitro
[2] = target: Hexose transporter 1 (Plasmodium falciparum) (UniProt O97467); assay: ST_JUDE_LEISH: Cytotoxicity at 2uM final concentration against transgenic Leishmania Mexicana promastigotes LmPfHT that are glucose transport deficient and complemented with the Plasmodium falciparum hexose transporter. Activity is measured by DNA content using SYBR green in vitro
[3] = target: Glucose transporter (Leishmania mexicana) (UniProt O61059); assay: ST_JUDE_LEISH: Cytotoxicity at 2uM final concentration against transgenic Leishmania Mexicana promastigotes LmGT2 that are glucose transport deficient and complemented with the L. Mexicana glucose transporter 2. Activity is measured by DNA content using SYBR green in vitro

Chain of Solute carrier family 2, facilitated glucose transporter member 1 (Homo sapiens) (P11166 whole entry): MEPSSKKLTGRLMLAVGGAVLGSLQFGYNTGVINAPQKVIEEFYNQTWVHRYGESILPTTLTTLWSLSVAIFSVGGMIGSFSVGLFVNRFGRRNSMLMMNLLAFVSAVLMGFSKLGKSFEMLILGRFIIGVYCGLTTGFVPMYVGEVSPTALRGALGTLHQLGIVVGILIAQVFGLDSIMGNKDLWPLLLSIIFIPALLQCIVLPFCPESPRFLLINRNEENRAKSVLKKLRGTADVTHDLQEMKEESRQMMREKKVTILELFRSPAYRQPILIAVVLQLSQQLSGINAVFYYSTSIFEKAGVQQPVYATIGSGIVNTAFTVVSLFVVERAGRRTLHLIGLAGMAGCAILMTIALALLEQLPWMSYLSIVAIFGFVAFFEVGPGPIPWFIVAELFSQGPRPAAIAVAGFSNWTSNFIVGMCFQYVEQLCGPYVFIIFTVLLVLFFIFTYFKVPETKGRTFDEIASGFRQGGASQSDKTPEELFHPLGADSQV

| Structure (SMILES) | inhibition [1] [%] | inhibition [2] [%] | inhibition [3] [%] |
| --- | --- | --- | --- |
| O=C(Nc1cn(-c2ccc(OCc3cccc(F)c3)c(Cl)c2)c2ncncc12)c1ccncc1 | 1.53 | 1.05 | 2.96 |
| COc1cccc(C(=O)NCc2cccs2)c1OCc1ccccc1 | 1.77 | 0.89 | 1.15 |
| Cc1cc(C(=O)CN2C(=O)NC3(CCCc4ccccc43)C2=O)c(C)n1Cc1ccc(F)cc1 (stereo not given) | 2.81 | 2.54 | 5.14 |
| CCc1nc2nc(C)cc(Nc3ccc4c(c3)OCCO4)n2n1 | 2.89 | 4.78 | -3.9 |
| COc1ccc2c(Nc3ccc(N4CCN(C)CC4)cc3)cc(C)nc2c1 | 9.36 | 6.21 | 4.55 |
| N#Cc1ccc2c(c1)CN(C1CCC(NC(=O)/C=C/c3cc(C(F)(F)F)cc(C(F)(F)F)c3)CC1)CCC2 (stereo not given) | 1.63 | 1.36 | 0.57 |
| O=C(Nc1cccc(Cl)c1)c1cnc(N2CCN(c3ccncc3)CC2)c(Cl)c1 | 23.4 | 42 | 12.7 |
| O=C(Cc1c[nH]cn1)Nc1ccc(-c2ccc(-c3nc4ccccc4[nH]3)s2)cc1 | 4.05 | 5.17 | 1.71 |
| COc1ccc2nccc([C@@H](O)CN3CCC(NCCOc4ccncc4)CC3)c2c1 | -0.38 | 1.23 | -0.87 |
| Cc1ccc(Oc2cnn(C)c(=O)c2Nc2cccc(C(=O)NCCc3ccccn3)c2)c(C)c1 | 4.16 | 4.25 | 3.26 |
| O=C(c1ccc([N+](=O)[O-])o1)N1CCN(c2nc3c(F)cc(F)cc3s2)CC1 | 21 | 6.03 | 7.31 |
| O=C(NC1c2ccccc2Oc2ccccc21)c1ccccc1O | -3 | -0.11 | -0.01 |
| CC1(C)CN2CCCC2c2cc(NC(=O)/C=C/c3ccccc3Cl)ccc21 (stereo not given) | 3.26 | 2.04 | 0.94 |
| FC(F)(F)Oc1ccc(-c2cnc3ccc(NCc4ccncc4)nn23)cc1 | 2.41 | 3.58 | -1.87 |
| O=C(CCCCCNC(=O)c1ccc(O)c(-c2ccc(Cl)c(Cl)c2)c1)NC1CCCc2ccccc21 (stereo not given) | 2.15 | 2.14 | 2.15 |
| O=C(NCCCCN1CCC(c2ccc(Br)cc2)CC1)c1ccc(NC(=O)c2ccc(Cl)cc2)cc1 | -0.29 | 0.2 | -1.89 |
| O=C(CCCCCCc1ccccc1)Nc1ccc2nc3c(c(NCc4ccccc4)c2c1)CCCC3 | -0.24 | 1.39 | -2.98 |
| O=C(Nc1cccc(-c2ccc(CN3CCCC3)cc2)c1)c1ccc(F)cc1 | -0.73 | 0.3 | 0.64 |

| Structure (SMILES) | inhibition [1] [%] | inhibition [2] [%] | inhibition [3] [%] |
| --- | --- | --- | --- |
| CCCCCN1CCCC1CNS(=O)(=O)c1cccc(C(=O)Nc2cccc(C(F)(F)F)c2)c1 (stereo not given) | 6.45 | 6.76 | 5.05 |
| CCC1CCc2cc(N)cc(-c3nc4c(c(C)nn4CC)c(=O)[nH]3)c2O1 (stereo not given) | 5.2 | 4.15 | 3.42 |
| CCNC(C)(C)CN(Cc1ccc(-c2ccc(C(F)(F)F)cc2)cc1)C(=O)Cn1c(CCc2cccc(F)c2F)nc(=O)c2ccccc21 | 3.91 | 3.3 | 2.34 |
| Cc1nc2ccccc2n1C1CC2CCC(C1)N2CCCC1(c2ccccc2)CCN(C(=O)OCc2ccccc2)CC1 (stereo not given) | 3.25 | 0.85 | 2.57 |
| COc1cc2c(cc1C(F)(F)F)N(C(=O)Nc1cccc(-c3ccc(CN(C)C)cc3)c1)CC2 | 22.1 | 10.2 | 44 |
| FC(F)(F)c1ccc2[nH]c(-c3ccc(-c4cccc(CNCc5ccccc5)c4)cc3)nc2c1 | 7.1 | 4.87 | 7.33 |
| COc1cc2nc(Nc3ccc(Oc4ccccc4)cc3)nc(Nc3ccc(Oc4ccccc4)cc3)c2cc1OC | 6.52 | 3.92 | 6.04 |
| CCOC(=O)c1c(CN(CC)CC)n(-c2ccccc2)c2cc(Br)c(O)cc12 | 2.14 | 3.81 | 1.76 |
| FC(F)(F)c1cccc(CNCC2CCN(CC3CCCCC3)CC2)c1 | -0.93 | -0.13 | 0.34 |
| Cc1cccc2nc(-c3cccc(-c4ccc(NC(=O)C(C)CN5CCN(C)CC5)cc4)c3)[nH]c12 (stereo not given) | 1.5 | 0.53 | 3.85 |
| CCN(CC)CCCC(C)Nc1nc(C=Cc2ccc(Br)cc2)nc2cc(Cl)ccc12 (stereo not given) | 11 | 9.25 | 10.2 |
| Cc1cccc2nc(-c3ccc(-c4cccc(NC(=O)C(C)CN5CCN(C)CC5)c4)s3)[nH]c12 (stereo not given) | 11.7 | 10.8 | 10.3 |
| COc1ccc(NC(=O)NCC2CCCN(CCCCCNC(=O)/C=C/c3ccc(Cl)c(Cl)c3)C2)c(OC)c1 (stereo not given) | -0.03 | 3.1 | 0.18 |
| Cc1cccc(C)c1N1CCN(C2CCC(NC(=O)/C=C/c3ccccc3)CC2)CC1 (stereo not given) | 1.7 | 1.21 | 1.49 |
| Cc1n[nH]c2ccc(-c3cc(OC[C@@H](N)Cc4ccccc4)cnc3-c3cc4ccccc4s3)cc12 | 8.58 | 3.69 | 2.02 |
| CN(CC(=O)Nc1ccc(F)cc1)C(=O)c1ccc(-c2ccc(F)cc2)o1 | 5.1 | 7.16 | 5.24 |
| CN(C)CCOc1cccc(-c2cnc(N)c(-c3nc4cc(S(C)(=O)=O)ccc4[nH]3)c2)c1 | 1.53 | 2.26 | 2.58 |
